Data from PubChem BioAssay (EPA / NIEHS).
Results filed as inconclusive are left out. Activity calls are given as the source filed them. How the source made its calls, unless noted: active means hit-call score of the fitted dose curve at least 0.9, where 1 is the maximum; inactive means score below 0.9.

What was measured:
[1] = target: Nuclear respiratory factor 1 (Homo sapiens) (UniProt Q16656); experiment: ATG_NRF1_CIS: Attagene CIS-FACTORIAL HepG2 Assay for human Nuclear Respiratory Factor 1 (NRF1) Orphan Gene (AID 2282987); settings: HepG2 NRF1 cis-element reporter, Attagene multiplex; actives raise or lower the signal
How it was run: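 HepG2 cells transiently transfected with multiple cis-regulated reporter units, exposed 24 h. Reporter mRNAs measured by RT-PCR, fluorescent labelling, HpaI digestion and capillary electrophoresis; bidirectional fitting against DMSO.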

[2] = ATG_NFI_CIS: Attagene CIS-FACTORIAL HepG2 Assay for human Nuclear Factor I (NFI) (AID 2282989); settings: HepG2 cis-regulatory reporter, NFI response element transcription; actives raise or lower the signal
How it was run: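 Transient MRTU transfection of HepG2 → 24 h chemical dosing → total RNA, oligo(dT) RT → PCR, 6-FAM primer extension, HpaI cut → capillary electrophoresis. Endpoint fitted bidirectionally relative to DMSO.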

[3] = target: Myc proto-oncogene protein (Homo sapiens) (UniProt P01106); experiment: ATG_Myc_CIS: Attagene CIS-FACTORIAL HepG2 Assay for human Myelocytomatosis (Myc) Proto-Oncogene Transcription Factor (AID 2282990); settings: HepG2, Attagene cis-reporter transcription factor activity; actives raise or lower the signal
How it was run: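 DMSO-normalised, bidirectionally fitted reporter mRNA signal. HepG2 cells transfected with cis reporter constructs, treated 24 h; transcripts detected by RT-PCR, 6-FAM primer extension and CE.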

[4] = ATG_NRF2_ARE_CIS: Attagene CIS-FACTORIAL HepG2 Assay for human Nuclear Factor Erythroid 2 Related Factor 2 (NFR2) response to Antioxidant Response Elements (ARE) (AID 2282992); settings: HepG2 Attagene ARE/NRF2 reporter, transcription factor activity; actives raise or lower the signal;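 on AC50: reporter mRNA level measured by RT-PCR and capillary electrophoresis fluorescence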
How it was run: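 Fluorescence intensity of reporter-specific cDNA fragments, separated by capillary electrophoresis, reflects mRNA induction in transfected HepG2 cells at 24 h. Activity is fitted bidirectionally, DMSO serving as baseline.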

[5] = ATG_Oct_MLP_CIS: Attagene CIS-FACTORIAL HepG2 Assay for human Octamer-Binding Transcription Factor (Oct) (AID 2282993); settings: HepG2 Attagene cis-factorial Oct reporter, mRNA; actives raise or lower the signal
How it was run: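 Transient MRTU transfection of HepG2 → 24 h compound treatment → RNA isolation, reverse transcription, PCR → 6-FAM primer extension, HpaI digest → capillary electrophoresis. Activity fitted both directions against DMSO.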

[6] = target: human Peroxisome Proliferator-activated Receptor delta (PPARd), PPARD (gene 5467) (UniProt Q03181); experiment: ATG_PPARd_TRANS: Attagene TRANS-FACTORIAL HepG2 Assay for human Peroxisome Proliferator-activated Receptor delta (PPARd) (AID 2283002; active means hit-call score of the fitted dose curve at least 0.9, where 1 is the maximum)
How it was run: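 Measured quantity: GAL4-UAS reporter transcript induction in HepG2 after 24 h chemical dosing, with NR-Gal4 chimeras supplied by transient transfection. Detection by RT-PCR and capillary electrophoresis; upward fit against DMSO.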

[7] = target: human Retinoic Acid Receptor beta (RARb), RARB (gene 5915) (UniProt P10826); experiment: ATG_RARb_TRANS: Attagene TRANS-FACTORIAL HepG2 Assay for human Retinoic Acid Receptor beta (AID 2283004; active means hit-call score of the fitted dose curve at least 0.9, where 1 is the maximum)
How it was run: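 Induction of reporter mRNA from a chimeric RARb-Gal4 construct was measured by RT-PCR, FAM labelling, HpaI digestion and capillary electrophoresis. Measurements followed 24 h compound treatment of transiently transfected human HepG2 liver cells, with DMSO as baseline.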

[8] = target: Peroxisome proliferator-activated receptor gamma (Homo sapiens) (UniProt P37231); experiment: ATG_PPARg_TRANS: Attagene TRANS-FACTORIAL HepG2 Assay for human Peroxisome Proliferator-activated Receptor-gamma (PPARg) (AID 2283007; active means hit-call score of the fitted dose curve at least 0.9, where 1 is the maximum)
How it was run: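 HepG2 cells are transiently transfected with GAL4-UAS reporter units driven by chimeric NR-Gal4 fusions and dosed for 24 h. Reporter mRNA is quantified by RT-PCR, 6-FAM labelling, HpaI digestion and capillary electrophoresis. Induction is scored against DMSO.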

[9] = target: human Retinoic Acid Receptor gamma (RARg), RARG (gene 5916) (UniProt P13631); experiment: ATG_RARg_TRANS: Attagene TRANS-FACTORIAL HepG2 Assay for human Retinoic Acid Receptor gamma (RARg) (AID 2283009; active means hit-call score of the fitted dose curve at least 0.9, where 1 is the maximum)
How it was run: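 TRANS format measured activity of exogenous NR-GAL4 fusion (RARg) in transfected HepG2 liver cells after 24 h dosing. Induced reporter RNA was detected by RT-PCR/capillary electrophoresis fluorescence, analysed in the positive direction against DMSO.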

[10] = target: Cellular tumor antigen p53 (Homo sapiens) (UniProt P04637); experiment: ATG_p53_CIS: Attagene CIS-FACTORIAL HepG2 Assay for human p53 Transcription Factor (AID 2282994); settings: HepG2 p53 cis-element reporter, Attagene mRNA; actives raise or lower the signal
How it was run: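 Transiently transfected HepG2 (multiple cis reporter transcription units); exposure 24 h; reporter RNA via RT-PCR, 6-FAM extension, 2 h HpaI digest at 37 C, CE detection; DMSO baseline.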

[11] = BSK_3C_TissueFactor: BioMAP Diversity Plus: 3C Assay for Tissue Factor Biomarker Activity (AID 2282997); settings: BioMAP 3C HUVEC, tissue factor biomarker readout; actives raise or lower the signal
How it was run: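 Tissue factor on primary human umbilical vein endothelium was read by ELISA 24 h after dosing, gain or loss relative to DMSO. Cytotoxicity ran alongside via SRB (0.1%, TCA-fixed, 560 nm).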

[12] = BSK_3C_uPAR: BioMAP Diversity Plus: 3C Assay for Urokinase-type plasminogen activator receptor (uPAR) Biomarker Activity (AID 2282998); settings: BioMAP 3C HUVEC, uPAR biomarker ELISA; actives raise or lower the signal
How it was run: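 ELISA readout of uPAR on human vascular endothelium (umbilical vein primary cells), taken 24 h after chemical dosing. Increases and decreases are both fitted relative to DMSO vehicle.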

[13] = BSK_3C_VCAM1: BioMAP Diversity Plus: 3C Assay for Vascular cell adhesion molecule 1 (VCAM1) Biomarker Activity (AID 2282999); settings: BioMAP 3C HUVEC, VCAM1 ELISA, cytokine-stimulated; actives raise or lower the signal
How it was run: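 Vascular primary endothelium (human umbilical vein) was exposed to chemicals and assayed 24 h later. VCAM-1 levels came from ELISA, with DMSO serving as baseline for bidirectional fitting.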

[14] = read-out: Intercellular Adhesion Molecule 1 (ICAM1), ICAM1 (gene 3383); experiment: BSK_3C_ICAM1: BioMAP Diversity Plus: 3C Assay for Intercellular Adhesion Molecule 1 (ICAM1) Biomarker Activity (AID 2283003); settings: primary human endothelial cells (HUVEC); actives raise or lower the signal
How it was run: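 Chemicals are dosed onto primary human umbilical vein endothelium (3C system). After 24 h, ICAM-1 is measured by ELISA, and responses are fitted bidirectionally relative to DMSO.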

[15] = BSK_3C_Proliferation: Cell Proliferation Assessment in the BioMAP Diversity Plus: 3C Assay (AID 2283006); settings: primary human endothelial cells (HUVEC);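 on AC50: potency may reflect either rise or fall in cell number versus DMSO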
How it was run: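 Cells (human umbilical vein endothelial, sub-confluent) receive test chemical; after 48 h they are fixed in 10% trichloroacetic acid, stained with 0.1% SRB and read at 560 nm. Activity is referenced to DMSO, fitting increases and decreases.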

[16] = target: Nuclear receptor subfamily 1 group I member 2 (Homo sapiens) (UniProt O75469); experiment: ATG_PXR_TRANS: Attagene TRANS-FACTORIAL HepG2 Assay for human Pregnane X Receptor (PXR) (AID 2283008; active means hit-call score of the fitted dose curve at least 0.9, where 1 is the maximum)
How it was run: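 Transient HepG2 transfectants carrying multiplexed reporter transcription units; PXR activity read through a Gal4 chimera. 24 h exposure. RT-PCR/CE fluorescence; upward curve fit referenced to DMSO.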

[17] = target: Retinoic acid receptor alpha (Homo sapiens) (UniProt P10276); experiment: ATG_RARa_TRANS: Attagene TRANS-FACTORIAL HepG2 Assay for human Retinoic Acid Receptor alpha (RARa) (AID 2283005; active means hit-call score of the fitted dose curve at least 0.9, where 1 is the maximum)
How it was run: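 HepG2 cells transiently transfected with multiple reporter units expressing chimeric RARα-GAL4 fusion, with GAL4-UAS-driven reporters. After 24 h compound exposure, reporter mRNA induction quantified by RT-PCR and capillary electrophoresis with fluorescent labeling; gain-of-signal fitted relative to DMSO control.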

Measured: AC50

Peroxisome proliferator-activated receptor gamma (Homo sapiens), sequence (P37231 whole entry, looked up, the tested form may be a part): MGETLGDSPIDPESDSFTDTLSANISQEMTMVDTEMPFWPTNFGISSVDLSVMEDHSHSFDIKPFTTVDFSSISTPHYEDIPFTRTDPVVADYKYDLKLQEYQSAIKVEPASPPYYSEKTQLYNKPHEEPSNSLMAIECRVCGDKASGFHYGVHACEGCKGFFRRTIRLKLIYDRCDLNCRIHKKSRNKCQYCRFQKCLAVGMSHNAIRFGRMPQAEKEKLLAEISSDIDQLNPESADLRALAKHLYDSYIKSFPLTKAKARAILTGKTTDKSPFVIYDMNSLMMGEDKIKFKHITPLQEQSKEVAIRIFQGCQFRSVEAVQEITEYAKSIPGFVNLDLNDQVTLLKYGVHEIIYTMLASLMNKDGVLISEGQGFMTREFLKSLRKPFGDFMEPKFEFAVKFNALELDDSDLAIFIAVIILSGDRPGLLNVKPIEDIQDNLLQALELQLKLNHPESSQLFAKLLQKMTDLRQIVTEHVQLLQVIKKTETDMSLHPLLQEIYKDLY
Nuclear receptor subfamily 1 group I member 2 (Homo sapiens), sequence (O75469 whole entry, looked up, the tested form may be a part): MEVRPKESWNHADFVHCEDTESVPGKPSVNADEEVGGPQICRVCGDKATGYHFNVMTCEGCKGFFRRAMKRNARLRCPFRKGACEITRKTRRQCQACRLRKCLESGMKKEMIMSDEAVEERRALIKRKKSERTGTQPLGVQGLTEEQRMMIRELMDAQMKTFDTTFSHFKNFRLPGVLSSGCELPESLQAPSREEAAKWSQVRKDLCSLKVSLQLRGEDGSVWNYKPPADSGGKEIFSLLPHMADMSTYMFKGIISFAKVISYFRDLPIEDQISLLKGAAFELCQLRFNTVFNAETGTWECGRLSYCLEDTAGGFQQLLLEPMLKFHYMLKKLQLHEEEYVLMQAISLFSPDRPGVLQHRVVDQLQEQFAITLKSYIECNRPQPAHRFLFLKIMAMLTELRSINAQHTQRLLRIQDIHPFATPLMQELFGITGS
human Peroxisome Proliferator-activated Receptor delta (PPARd), PPARD (gene 5467), sequence (Q03181 whole entry, looked up, the tested form may be a part): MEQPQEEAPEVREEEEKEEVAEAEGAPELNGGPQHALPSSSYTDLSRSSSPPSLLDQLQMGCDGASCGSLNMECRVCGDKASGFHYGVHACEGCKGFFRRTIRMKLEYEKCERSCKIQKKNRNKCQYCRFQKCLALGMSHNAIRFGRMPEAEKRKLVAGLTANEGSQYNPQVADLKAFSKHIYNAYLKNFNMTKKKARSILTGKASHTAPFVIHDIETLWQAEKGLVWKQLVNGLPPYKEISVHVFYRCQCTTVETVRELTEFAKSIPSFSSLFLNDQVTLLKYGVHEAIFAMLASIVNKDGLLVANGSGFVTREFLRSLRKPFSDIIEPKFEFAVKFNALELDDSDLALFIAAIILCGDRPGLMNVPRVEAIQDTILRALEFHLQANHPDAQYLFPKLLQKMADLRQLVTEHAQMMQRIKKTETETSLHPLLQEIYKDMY
Nuclear respiratory factor 1 (Homo sapiens), sequence (Q16656 whole entry, looked up): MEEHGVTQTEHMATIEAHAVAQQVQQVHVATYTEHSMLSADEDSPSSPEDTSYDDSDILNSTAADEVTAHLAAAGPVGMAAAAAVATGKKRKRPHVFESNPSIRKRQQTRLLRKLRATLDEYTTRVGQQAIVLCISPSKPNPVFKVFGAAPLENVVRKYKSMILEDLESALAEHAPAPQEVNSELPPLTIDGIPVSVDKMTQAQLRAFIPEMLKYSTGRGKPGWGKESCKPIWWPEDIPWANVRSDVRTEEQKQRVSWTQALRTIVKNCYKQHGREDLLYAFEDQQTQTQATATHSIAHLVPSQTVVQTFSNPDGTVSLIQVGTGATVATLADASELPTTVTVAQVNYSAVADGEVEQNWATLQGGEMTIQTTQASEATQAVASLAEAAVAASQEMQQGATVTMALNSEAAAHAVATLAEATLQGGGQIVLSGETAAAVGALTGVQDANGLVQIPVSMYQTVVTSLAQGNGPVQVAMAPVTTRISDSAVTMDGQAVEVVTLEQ
human Retinoic Acid Receptor gamma (RARg), RARG (gene 5916), sequence (P13631 whole entry, looked up, the tested form may be a part): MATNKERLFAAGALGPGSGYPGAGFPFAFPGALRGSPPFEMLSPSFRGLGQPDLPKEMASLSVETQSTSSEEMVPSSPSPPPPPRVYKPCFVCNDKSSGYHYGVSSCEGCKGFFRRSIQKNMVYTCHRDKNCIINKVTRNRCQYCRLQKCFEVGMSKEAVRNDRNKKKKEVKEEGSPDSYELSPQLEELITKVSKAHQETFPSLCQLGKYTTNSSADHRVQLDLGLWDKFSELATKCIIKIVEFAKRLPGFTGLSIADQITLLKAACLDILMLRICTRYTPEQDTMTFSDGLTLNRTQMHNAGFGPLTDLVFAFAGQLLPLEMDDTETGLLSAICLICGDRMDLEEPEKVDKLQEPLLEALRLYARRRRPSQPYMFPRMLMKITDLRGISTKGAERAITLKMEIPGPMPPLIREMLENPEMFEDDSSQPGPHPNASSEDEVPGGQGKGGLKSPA
Myc proto-oncogene protein (Homo sapiens), sequence (P01106 whole entry, looked up): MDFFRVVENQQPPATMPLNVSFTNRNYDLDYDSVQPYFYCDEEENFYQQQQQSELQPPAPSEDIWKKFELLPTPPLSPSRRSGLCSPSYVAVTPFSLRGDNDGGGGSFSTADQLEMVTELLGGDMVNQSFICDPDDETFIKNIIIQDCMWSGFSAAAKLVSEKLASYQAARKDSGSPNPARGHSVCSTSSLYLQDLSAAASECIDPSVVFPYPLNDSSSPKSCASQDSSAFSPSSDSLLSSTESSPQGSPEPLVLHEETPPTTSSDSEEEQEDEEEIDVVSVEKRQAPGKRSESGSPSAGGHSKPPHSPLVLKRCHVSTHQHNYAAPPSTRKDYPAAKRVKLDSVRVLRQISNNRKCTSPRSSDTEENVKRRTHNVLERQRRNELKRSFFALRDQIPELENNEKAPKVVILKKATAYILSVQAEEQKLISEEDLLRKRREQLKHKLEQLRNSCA
human Retinoic Acid Receptor beta (RARb), RARB (gene 5915), sequence (P10826 whole entry, looked up, the tested form may be a part): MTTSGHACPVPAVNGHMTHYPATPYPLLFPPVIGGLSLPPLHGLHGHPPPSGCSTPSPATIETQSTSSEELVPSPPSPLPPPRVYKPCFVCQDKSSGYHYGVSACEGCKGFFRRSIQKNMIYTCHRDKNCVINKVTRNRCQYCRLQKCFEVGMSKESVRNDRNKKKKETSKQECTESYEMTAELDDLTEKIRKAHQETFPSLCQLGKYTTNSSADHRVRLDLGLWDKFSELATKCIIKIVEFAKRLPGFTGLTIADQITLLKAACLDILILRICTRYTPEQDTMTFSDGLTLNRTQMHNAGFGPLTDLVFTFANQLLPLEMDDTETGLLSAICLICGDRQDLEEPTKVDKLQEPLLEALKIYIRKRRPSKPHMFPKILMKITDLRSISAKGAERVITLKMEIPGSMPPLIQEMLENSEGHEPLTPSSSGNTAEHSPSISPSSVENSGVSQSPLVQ
Retinoic acid receptor alpha (Homo sapiens), sequence (P10276 whole entry, looked up, the tested form may be a part): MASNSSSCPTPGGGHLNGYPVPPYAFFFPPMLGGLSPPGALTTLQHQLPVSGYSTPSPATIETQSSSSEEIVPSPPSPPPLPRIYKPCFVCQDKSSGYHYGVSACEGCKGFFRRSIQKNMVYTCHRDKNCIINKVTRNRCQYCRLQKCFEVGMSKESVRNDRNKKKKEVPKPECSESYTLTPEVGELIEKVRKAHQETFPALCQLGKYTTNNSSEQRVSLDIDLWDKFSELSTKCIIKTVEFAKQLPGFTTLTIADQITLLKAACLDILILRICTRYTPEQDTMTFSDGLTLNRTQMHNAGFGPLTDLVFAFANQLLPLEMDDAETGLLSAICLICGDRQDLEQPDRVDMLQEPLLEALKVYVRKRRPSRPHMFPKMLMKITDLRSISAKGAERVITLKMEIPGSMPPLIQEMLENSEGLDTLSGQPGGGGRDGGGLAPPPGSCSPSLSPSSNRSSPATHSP
Cellular tumor antigen p53 (Homo sapiens), sequence (P04637 whole entry, looked up): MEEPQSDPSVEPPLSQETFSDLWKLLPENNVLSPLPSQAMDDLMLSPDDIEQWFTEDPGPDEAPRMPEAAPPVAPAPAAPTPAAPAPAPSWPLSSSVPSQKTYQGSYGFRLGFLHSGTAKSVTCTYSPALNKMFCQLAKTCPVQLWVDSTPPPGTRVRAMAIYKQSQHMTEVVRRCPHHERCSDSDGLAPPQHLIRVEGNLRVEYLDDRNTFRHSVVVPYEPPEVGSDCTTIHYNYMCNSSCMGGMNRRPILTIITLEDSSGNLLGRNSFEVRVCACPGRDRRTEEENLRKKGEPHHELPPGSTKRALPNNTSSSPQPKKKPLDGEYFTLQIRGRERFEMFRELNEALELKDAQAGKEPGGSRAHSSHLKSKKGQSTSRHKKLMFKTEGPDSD

CC(C)CBr
inactive: [1] | [2] | [3] | [4] | [5] | [6] | [7] | [8] | [9]

N#Cc1cc([N+](=O)[O-])ccc1N
active: [11] 706 nM
not listed: [4] | [6] | [7] | [9] | [17]
inactive: all other assays above

CC(C)(C)N(NC(=O)c1ccc(Cl)cc1)C(=O)c1ccccc1
inactive: [1] | [2] | [3] | [5] | [8] | [16] | [9]

CCCCC(CC)COC(=O)c1c(Br)c(Br)c(Br)c(Br)c1C(=O)OCC(CC)CCCC (configuration not stated)
not listed: [4] | [7] | [9] | [10] | [17]
inactive: all other assays above

Cc1ccc([N+](=O)[O-])cc1C
not listed: [6] | [7] | [8] | [9] | [10] | [17]
inactive: all other assays above

N#Cc1c(-c2ccc(Cl)cc2)[nH]c(C(F)(F)F)c1Br
active: [5] 67.5 nM | [11] 20000 nM | [12] 469 nM | [13] 6030 nM | [15] 393 nM | [8] 573 nM | [16] 585 nM
not listed: [4] | [10]
inactive: all other assays above

Cc1cc(C)c(C(=O)P(=O)(c2ccccc2)c2ccccc2)c(C)c1
inactive: [1] | [5]
active: [2] 55200 nM | [3] 49100 nM | [4] 4780 nM | [16] 57.6 nM
